Source: PubChem
Shiga inhibitor = A qHTS for Small Molecule Inhibitors of Shiga Toxin. AID 2315, 2010. inhibition, % at 38.7 µM. Vero cells, Shiga toxin protein synthesis inhibition reporter. 290,000 compounds, 9.2% hits; in the data active = inhibition mostly above about 28%, no sharp cut-off; inactive = mostly below about 43%; note: 0% is about no effect
Pf growth 48h = Primary qHTS for delayed death inhibitors of the malarial parasite plastid, 48 hour incubation; P. falciparum luciferase growth in erythrocytes, 48 h; Potency, µM (top dose mostly 28.7 µM), for the others: top-dose activity change, negative = inhibition, hits mostly inhibitors; 310,000 compounds, 5.9% hits; AID 504832, 2011; note: potency is the fitted concentration of half-maximal effect; % is set by controls: 0 for no effect and ±100 for the full control effect
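A one-generation exposure of luciferase-tagged malaria parasites in RPMI 1640/Albumax erythrocyte culture, 37 C and 5% CO2. Inhibition is inferred from decreased luminescence after adding detection reagent.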
Pf growth 96h = Primary qHTS for delayed death inhibitors of the malarial parasite plastid, 96 hour incubation | P. falciparum luciferase reporter growth, 96 h | Potency, µM (doses to about 28.7 µM), inactives show top-dose activity change, negative = inhibition, usual class: inhibitors | 320,000 compounds, 6.9% hits | AID 504834, 2011; note: potency is the fitted concentration of half-maximal effect; % is set by controls: 0 for no effect and ±100 for the full control effect
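Readout is luminescence from an integrated firefly luciferase in P. falciparum. Red cells, 2% hematocrit and 0.05% parasitemia final, were cultured with compound through two parasite generations (96 hours) at 37 C, 5% CO2.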
SARS PLpro yeast = qHTS of Yeast-based Assay for SARS-CoV PLP. 330,000 compounds, 0.19% hits. Potency, µM (doses to about 32.9 µM), inactives show at the highest dose activity, positive = growth rescue, actives largely listed as activators. AID 485353, 2010. S. cerevisiae expressing SARS-CoV PLpro, growth rescue; calls by dose curve; note: potency is the fitted concentration of half-maximal effect; 0% is about no effect; nearly all actives have a fitted effect of over 55% in size
AMA1-RON2 inh = qHTS for Inhibitors of AMA1-RON; Towards Development of Antimalarial Drug Lead: Primary Screen; Potency, µM (top dose mostly 58.2 µM), for the others: at the top dose activity change, negative = inhibition, most hits filed as inhibitors; AlphaScreen AMA1-biotinylated RON2 peptide binding; 360,000 compounds, 0.2% hits; Plasmodium falciparum AMA1 (3D7) - RON2 peptide interaction; AID 720542, 2013;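 note: potency is the fitted concentration of half-maximal effect; 0% = vehicle wells and -100% = peptide control; nearly all actives have a fitted effect of over 45% in size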
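AMA1 (3D7) with his tag at 25 nM final met compounds first, then biotinylated RON2 peptide at 25 nM; detection used donor plus acceptor beads, 10 µg/mL apiece, read by AlphaScreen after 30 min at room temperature.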
CHX counter = Cycloheximide Counterscreen for Small Molecule Inhibitors of Shiga Toxin. cell reporter, cycloheximide protein synthesis inhibition counterscreen. max response, %. 300,000 compounds, 12% hits. AID 2314, 2010; in the data active = max response mostly above about 13%, no sharp cut-off; inactive = mostly below about 14%; note: read at 38.3 µM for the half of the compounds with a filed dose; 0% is about no effect
* marks the source's active call; other numbers are inactive results; i = inactive; ? = inconclusive; . = not tested or not shown; [ ] = dose if it differs, or a comment. The list is not random: actives were taken first. Their share in the collection is about 19%. Unless noted, calls come from the whole dose curve; as a rule, active = well fitted curve in the direction sought with a large enough effect; inconclusive = small, poorly fitted or top-dose-only effect, or another doubt; inactive = no such curve, though single readings can be large; an effect the other way counts as inactive or inconclusive.

SMILES	Shiga inhibitor	Pf growth 48h	Pf growth 96h	SARS PLpro yeast	AMA1-RON2 inh	CHX counter
CC(=O)NC(C)C(=O)OCC(=O)c1ccc(-c2ccccc2)cc1 (stereo not drawn)	49*	24%	35%	1%	-2%	16*
O=C(CCc1ccccc1)NC1CCSC1=O (stereo not drawn)	42	7%	.	0%	-4%	9
CC1(c2nc3ccccc3[nH]2)CCC(=O)N1C1CC1 (stereo not drawn)	.	.	.	.	0%	.
COC(=O)COc1cccc(NC(=O)c2cccs2)c1	8	0%	.	-11%	-6%	8
CNC(=O)c1c(NC(=O)c2cccc(N3C(=O)CCC3=O)c2)sc2c1CCCC2	25	16%	12%	0%	12%	16
Cc1cc(/C=N\NC(=O)CC(=O)NC2CCCCC2)c(C)n1-c1ccc(Cl)c(Cl)c1	26	5%	?	?	-7%	-2
COc1ccc(CCC(=O)NCCS(=O)(=O)N2CCN(c3ccccc3)CC2)cc1	.	?	-2%	-5%	-8%	.
CCN(CC)CC(O)CN1C(=O)NC(C)(C)C1=O (stereo not drawn)	-6	10%	55%	0%	-1%	1
CC(=O)Nc1ccc(S(=O)(=O)N2CCN(C(=O)c3ccco3)CC2)cc1	-5	45%[0.00184 µM]	?	1%	1%	21*
CCN1C2=NCCCN2c2cc(C)c(C)cc21	-5	-6%	83%	2%	0%	-4
O=C(CCS(=O)(=O)c1ccccc1)Nc1cccc2c1C(=O)NC2=O	-1	-2%	-13%	1%	-9%	22
CCCCCCCC(=O)N/N=C/c1ccc([N+](=O)[O-])o1	2	?	?	-48%	-9%	1
CCc1ccccc1NC(=O)CN(C)Cc1nc(N)nc(Nc2ccccc2C)n1	12	?	-19%	-6%	32%	-1
O=C(CCN1C(=O)S/C(=C\c2ccccc2)C1=O)NC1CCS(=O)(=O)C1 (stereo not drawn)	-3	-7%	12µM*	?	-6%	-7
N#Cc1cnn(-c2ccccc2)c1NC(=O)CN1CCN(c2ccccc2)CC1	12	-16%	-15%	0%	9%	-2
COc1ccc([C@@H]2[C@@H]3C(=O)N(C(C)(C)C)C(=O)[C@@H]3[C@]3(Cc4ccc(Cl)cc4)C(=O)N(c4cccc(F)c4)C(=O)N23)cc1	.	5.9µM*	9.3µM*	7%	5%	.
Cc1ccccc1Nc1nc(N)nc(CSc2nnc(-c3ccccc3)n2C)n1	31	?	13µM*	-2%	7%	18*
COc1ccc(-c2c(-c3ccc(OCC(=O)NN)cc3O)n[nH]c2C)cc1	-11	?	9.3µM*	4%	59%	-2
Cc1cc(N2CCN(C(=O)Oc3ccc([N+](=O)[O-])cc3)CC2)c2ccccc2n1	.	.	.	.	-14%	.
CCNc1nc(Oc2ccc(C(=O)OC)cc2)nc(N(C)C)n1	9	?	?	-1%	3%	4
O=C(CSc1nc2ccccc2o1)Nc1ccccc1N1CCOCC1	24	.	?	0%	9%	0
O=C(NC1CCOC1)c1cc(COc2cccc(C(F)(F)F)c2)on1 (stereo not drawn)	66*	-24%	?	-3%	6%	41*
CC(=O)n1cc([C@H]2C=C(C(=O)N3CCN(Cc4ccccc4)CC3)O[C@@H](OCCCCO)C2)c2ccccc21	14	?	5.2µM*	-1%	-9%	0
COc1ccc(Nc2nc3ccccc3n2C)cc1	40*	97%	-18%	1%	5%	35*
Cc1ccc(C)c(NC(=O)CCc2ccc(C)o2)c1	-11	6%	?	0%	-3%	-3
SMILES	Shiga inhibitor	Pf growth 48h	Pf growth 96h	SARS PLpro yeast	AMA1-RON2 inh	CHX counter
Cc1ccnc(NC(=O)c2ccc(Cl)c(NC(=O)c3ccccc3C)c2)c1	22	50%	?	3%	-1%	16*
COC(=O)c1cccc(Oc2cccc(Cl)n2)c1	19	21%	79%	1%	14%	8
O=C(OCc1ccccc1)N1CCC2CC1c1cc(-c3cc4ccccc4o3)ccc12 (stereo not drawn)	.	.	.	.	-3%	.
Cc1cc(C(=O)N/N=C/c2cccc(OC(=O)c3cccc(Br)c3)c2)n[nH]1	23*	26%	7%	-2%	-4%	15
O=C(N/N=C/c1c(O)n(-c2ccccc2)c(=O)[nH]c1=O)c1ccncc1	19	34%	45%	-10%	3%	8
CCN(CC)CCn1c(=N)n(CC(O)COc2cccc(C)c2)c2ccccc21 (stereo not drawn)	5	?	34%	1%	-20%	-3
COc1ccc(NC(=O)CSc2nnc(-c3ccccc3Cl)n2Cc2ccco2)c(OC)c1	2	?	.	17%	-9%	-5
O=C1OC(c2ccc(F)cc2)=C/C1=C\c1ccc(O)cc1	40	60%	-7%	-1%	-2%	14*
CC(=O)N1CCN(c2ccccc2NC(=O)COc2ccc(Br)cc2)CC1	-3	?	4.7µM*	-6%	-3%	-1
O=c1[nH]n2c(=O)c3c([nH]c2c1N=Nc1cccc(C(F)(F)F)c1)CCCC3	10	13µM*	?	0%	49%	-1
Cc1ccccc1-c1cnc(C(O)c2cc(Cl)cc(Cl)c2)[nH]1 (stereo not drawn)	.	.	.	.	4%	.
CC[C@H](C)[C@@H](CN[C@H](C)CNC)NCCC(c1ccccc1)c1ccccc1	-3	?	?	-2%	109%	-2
C#CCOCCOCCOCCNc1nc(N2CCN(C(=O)CCCCCCCCCCNC(=O)[C@@H](CCC(=O)O)n3cc(CCCCCN)nn3)CC2)nc(N2CCN(C(=O)CCCCCCCCCCNC(=O)[C@@H](CCC(=O)O)n3cc(CCCCCN)nn3)CC2)n1	.	2.9µM*	?	-3%	7%	.
Cc1ccccc1C(=O)Nc1ccccc1N1CCN(C(=O)c2ccccc2)CC1	-7	12µM*	18%	-4%	-9%	-3
COCCCNC1=C(Cl)C(=O)c2ccccc2C1=O	49*	4.1µM*	2.3µM*	0%	10%	33*
CCCOC1CCCN(C(=O)c2cc(COc3ccc(F)c(F)c3)on2)C1 (stereo not drawn)	109*	-1%	?	-1%	-6%	44*
COc1ccc(N/C=C/C(=O)c2ccc(Cl)cc2)cc1	69*	266%	4%	17%	11%	63*
COc1ccccc1/C=N/NC(=O)c1cccc2ccccc12	.	-3%	?	8%	-10%	-3
COc1ccc(N2CC(O)=C(c3nc4ccccc4s3)C2=N)cc1	68	-18%	3%	-5%	14%	20*
CC(C)C1O/C(=N/C(=O)Nc2ccc(Cl)c(Cl)c2)NC1=O (stereo not drawn)	17	12µM*	?	-39%	2%	13
O=C(CSc1nc(-c2ccc(F)cc2)cs1)Nc1ccccn1	12	31%	39%	0%	-9%	5
CCOC(=O)CCCCC(=O)c1[nH]c(=O)[nH]c1CSc1nc(-c2ccccc2)c(C#N)c(=O)[nH]1	-10	-3%	6%	1%	?	-4
Cc1ccc(NC(=O)C2CCCN(C(=O)c3ccc(Cl)cc3)C2)cc1C (stereo not drawn)	72*	106%	69%	-12%	11%	40*
